Measured values: PubChem BioAssay AID449762 (Southern Research Specialized Biocontainment Screening …, 2010)
The whole screen tested about 330,000 compounds, of which about 1,900 (0.58%) were called active. Not shown: some 4% with an inconclusive outcome. A selection follows. Results with a measured potency or affinity are listed apart. A number with no mark means an inactive call. No stated cut-off is given here; in the data, inconclusive means inhibition above about 70% without an active follow-up result; inactive means below that.

Test: M. tuberculosis growth inhibition, HTS (AID 449762);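 further: bacterial growth assessed after seven days of incubation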
Conditions: M. tuberculosis H37Rv growth inhibition, 7H9 media; at 25 µM; hits give high values

Row | Structure (SMILES) | inhibition [%]
1 | O=C(N/N=C/c1ccc[nH]1)c1cccc(Br)c1 | 47
2 | O=C(N/N=C/c1ccc[nH]1)c1cccnc1 | -9.86
3 | COc1ccc(CCNC(=O)C2CCCN2S(=O)(=O)c2ccc(F)cc2)cc1OC (centres undefined) | 0.4
4 | O=C(CN(Cc1ccco1)C(=O)Cn1nnc(-c2cccs2)n1)NCc1ccccc1 | 4.1
5 | COC/C=C/C1=CC2=CC(=O)C(C)(OC(=O)c3cnc4ccccc4n3)C(=O)C2=CN1c1ccc(CO)cc1 (centres undefined) | 3.29
6 | O=C(c1ccc2c(=O)n(Cc3ccccc3)c(=S)[nH]c2c1)N1CCCC1 | -3.86
7 | CC(CCN1CCC(n2nccc2NC(=O)c2ccccc2Cl)CC1)c1ccccc1 (centres undefined) | 15.6
8 | Cc1nc(SCc2ccccc2F)c2cnn(-c3ccccc3)c2n1 | 9.04
9 | COc1cccc(-c2nc(C(=O)NCCCN3CCOCC3)cc3c2[nH]c2ccccc23)c1 | -10
10 | Cc1ccc(-c2nc(C(=O)NCCCN3CCOCC3)cc3c2[nH]c2ccccc23)cc1 | -3.27
11 | Cc1ccc(OCCn2ncc3ccccc3c2=O)c(C)c1 | 9.3
12 | ON=C1c2cc(OCCN3CCCCC3)ccc2-c2ccc(OCCN3CCCCC3)cc21 | 7.74
13 | COc1ccc2c(c1)C(=NO)c1cc(OC)ccc1-2 | -4.82
14 | CC1CCCC(C)N1C(=O)COC(=O)c1ccccc1O (centres undefined) | 2.65
15 | O=c1[nH]c2ccccc2nc1-c1ccccc1 | -0.96
16 | O=c1[nH]c2ccccc2nc1-c1ccc(Cl)cc1 | 2.14
17 | O=C(N/N=C/C=C/c1ccco1)C(O)c1ccccc1 (centres undefined) | 50.7
18 | O=C(CCCCCCCC(=O)c1ccccc1)c1ccccc1 | 4.08
19 | O=C(CCCCCCC(=O)c1ccccc1)c1ccccc1 | -5.92
20 | COCC(=O)NC1(c2nnnn2CCOC(=O)Nc2ccc(Cl)cc2)CCCCC1 | -9.42

Row | Structure (SMILES) | inhibition [%]
21 | S=C(NCCNC(=S)Nc1ccccc1Cl)Nc1ccccc1Cl | 4.51
22 | S=C(Nc1ccccc1Cl)Nc1ccc(Cl)cc1Cl | -2.8
23 | CCC(Sc1nnc2c3ccccc3n(CC)c2n1)C(=O)Nc1sc2c(c1C#N)CCCC2 (centres undefined) | 1.09
24 | O=[N+]([O-])c1ccc(Nc2nc(NCCO)nc(N3CCCC3)n2)cc1 | 7.94
25 | O=[N+]([O-])c1ccc(Nc2nc(N3CCOCC3)nc(N3CCOCC3)n2)cc1 | -0.58
26 | S=C(Nc1ccccc1Cl)N(CCCN1CCOCC1)Cc1ccco1 | 0.76
27 | Cc1ccc2nc(-c3cccc(Br)c3)cc(C(=O)NC3CC3)c2c1 | -6.86
28 | Cc1ccc(-c2cc(C(=O)NC3=NCCS3)c3cc(Br)ccc3n2)o1 | 8.99
29 | CCN(Cc1ccccc1)C(=O)COC(=O)c1cc(S(=O)(=O)Nc2c(C)n(C)n(-c3ccccc3)c2=O)ccc1C | 5.3
30 | CCCCCN(C(=O)CCCSc1nncs1)c1c(N)n(CCCC)c(=O)[nH]c1=O | 3.89
31 | CCN(CC)c1ccc(/C=C/[N+](=O)[O-])cc1 | 0.21
32 | CN(C)c1ccc(/C=C/[N+](=O)[O-])cc1 | 39
33 | Cc1ccc(/C=N/NC(=O)c2csc(C)c2)o1 | 4.06
34 | O=c1cc(-c2ccccc2)nc(Sc2ccc([N+](=O)[O-])cc2[N+](=O)[O-])[nH]1 | 57.1
35 | O=[N+]([O-])c1ccc(Sc2cccc3cccnc23)c([N+](=O)[O-])c1 | 65.5
36 | O=C(O)c1cc(N2C(=O)C3C4C=CC(C4)C3C2=O)ccc1NCc1cccnc1 (centres undefined) | 4.01
37 | CCN(c1cc(C)cc(C)c1)S(=O)(=O)c1nnc(NC(=O)C(C)(C)C)s1 | 5.8
38 | N/C(=N\OS(=O)(=O)c1cc(Cl)ccc1Cl)c1ccncc1 | 1.49
39 | Cc1ccc(-c2c(C(=O)N/N=C/c3ccc(OC(C)C)cc3)nnn2-c2nonc2N)cc1 | 5.21
40 | Cc1oc(-c2cccc(Cl)c2)nc1CN1CCC(C(=O)N2CCN(c3ccccn3)CC2)CC1 | 16.8

Row | Structure (SMILES) | inhibition [%]
41 | CCN1CCN(C(=O)C2CCN(Cc3nc(-c4cccc(Cl)c4)oc3C)CC2)CC1 | -0.4
42 | C=CCn1c(O)c(C(C)=NCCc2ccccc2)c(=O)[nH]c1=O | -9.8
43 | COc1cccc(NC(=O)c2cc(CN3C(=O)c4ccccc4C3=O)ccc2OC)c1 | -11.3
44 | Cc1ccc(C(=O)O/N=C(\N)c2ccc(Br)cc2)cc1 | 17.7
45 | Cc1cc(C)cc(C(=O)O/N=C(\N)c2ccc(Br)cc2)c1 | 2.33
46 | Cc1ccc(-c2csc3ncnc(NCCC(=O)O)c23)cc1C | 3.2
47 | COC(=O)C1=C(C)N(C)C(=O)NC1c1cc2c(cc1Br)OCO2 (centres undefined) | -1.06
48 | Nc1nc(CN2CCN(c3cccc(Cl)c3)CC2)nc(N2CCCc3ccccc32)n1 | 34.9
49 | COc1cccc(N2CCN(Cc3nc(N)nc(N4CCCc5ccccc54)n3)CC2)c1 | 55.4
50 | O=S(=O)(Cc1cc(Cl)nc(-c2ccncc2)n1)c1ccccc1 | 3.28
51 | Cc1ccn2c(NC3CCCCC3)c(-c3cccc(SC4CCCCC4)c3)nc2c1 | 48.6
52 | Cc1ccn2c(NC3CCCC3)c(-c3ccncc3)nc2c1 | -13.9
53 | CC(C)CC(NS(=O)(=O)c1ccc2c(c1)oc(=O)n2C)C(=O)NCc1cccnc1 (centres undefined) | -12.4
54 | COCCCN1C(=O)c2ccc(C(=O)Nc3cccc(OC)c3)cc2C1=O | -8.36
55 | COc1ccc(CCNC(=O)c2ccc([N+](=O)[O-])cc2Cl)cc1OC | -2.83
56 | CCc1cc(C(=O)NC2CCCN(Cc3ccccc3F)C2)n(C)n1 (centres undefined) | 6.68
57 | CC(C)CN(C(=O)CCC(=O)OC(C)C(=O)Nc1cccc(C#N)c1)c1c(N)n(CC(C)C)c(=O)[nH]c1=O (centres undefined) | -4.92
58 | CCOC(=O)CSc1nnc(COc2ccc3ccccc3c2)o1 | 6.46
59 | COC(=O)CSc1nnc(COc2ccc3ccccc3c2)o1 | -6.41
